Measured values reported in PubChem BioAssay (NCI).
About 83,000 compounds went through this panel and 20% of them were active in at least one assay; those are over-represented in the sample as a whole.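 Negative percent growth values reflect cell death: -40 means 40% of the cells present at the start died, and -100 means all died.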 Active and inactive are the calls of the source. Rule for the calls: active = growth percent below 10; inactive = the rest.

These compounds were tested on SF-295 CNS (assay: NCI-60 one-dose screen, 48 h (100 = growth as untreated, 0 = no growth, -100 = all killed)). Conditions: 10 µM.
With CCC(O)c1ccc(Br)cc1NC(=O)c1cccc(Cl)c1 (stereo unspecified) the growth was 9.43% (active). In the case of CCCCn1c(=O)[nH]c(N)c(C(c2ccc(Cl)cc2)c2c(N)[nH]c(=O)n(CCCC)c2=O)c1=O, the growth was 35.2% (inactive). With COc1ccc(C(=O)/C=C/c2cc(-c3ccc4c(c3)OCO4)n[nH]2)cc1OC the growth was 53.4% (inactive). With COc1ccc2oc(=O)cc(C(c3ccc[nH]3)c3ccc[nH]3)c2c1 the growth was 6.39% (active).

Each compound was assayed on SF-539 CNS in the same assay as above. Conditions: 10 µM.
For CCCCCCCCCCCC(=O)NCCCN(C)C, the growth was 86.6% (inactive). In the case of Nc1ccc(C2=CC(c3ccc(Cl)cc3)N3C=CSC3=N2)cc1 (stereo unspecified), the growth was -55.8% (active). With CC(=O)n1nc(C(=O)OC(C)(C)C)c2cc(F)c(F)cc21 the growth was 104% (inactive). In the case of COC(=O)c1c(C)nc(Nc2nc3ccccc3s2)nc1-c1ccc(Cl)cc1Cl, the growth was 103% (inactive). With O=C(O)CCCCSCCCCC(=O)O the growth was 103% (inactive). With COc1cc(-c2nc3ccc(C)cc3[nH]2)ccc1OCC(=O)N=Nc1c(O)[nH]c2ccccc12 the growth was -88.5% (active). With CC1=CSC2=NC(c3ccc(Cl)c(Cl)c3)=CC(c3ccc(Cl)cc3)N12 (stereo unspecified) the growth was -46.7% (active). In the case of COc1ccc(Nc2ccnc(N3CCN(c4ccnc5cc(Cl)ccc45)CC3)n2)cc1, the growth was -31.4% (active). Cn1cnc([N+](=O)[O-])c1/C=C1\Oc2ccc(Cl)cc2C1=O was tested, and the growth was 99.2% (inactive). With CCOC(=O)Cn1nnc(-c2ccc(OCc3ccccc3F)cc2)n1 the growth was 92.4% (inactive). In the case of COc1ccc(/C(CS(=O)(=O)c2ccccc2)=N\O)cc1, the growth was 102% (inactive). COc1ccc(S(=O)(=O)Nc2cc(/C=C\c3cc(OC)c(OC)c(OC)c3)ccc2OC)cc1 was tested, and the growth was -13% (active).
